Assay results as given in ChEMBL document CHEMBL3433997, “St. Jude Leishmania screening dataset” (2016).

How the values were obtained:
Type in all cases: functional
[1] = target: Solute carrier family 2, facilitated glucose transporter member 1 (Homo sapiens) (UniProt P11166); experiment: ST_JUDE_LEISH: Cytotoxicity at 2uM final concentration against transgenic Leishmania Mexicana promastigotes LmGLUT1 that are glucose transport deficient and complemented with the human glucose transporter GLUT1. Activity is measured by DNA content using SYBR green in vitro
Sequence of Solute carrier family 2, facilitated glucose transporter member 1 (Homo sapiens) (P11166 whole entry): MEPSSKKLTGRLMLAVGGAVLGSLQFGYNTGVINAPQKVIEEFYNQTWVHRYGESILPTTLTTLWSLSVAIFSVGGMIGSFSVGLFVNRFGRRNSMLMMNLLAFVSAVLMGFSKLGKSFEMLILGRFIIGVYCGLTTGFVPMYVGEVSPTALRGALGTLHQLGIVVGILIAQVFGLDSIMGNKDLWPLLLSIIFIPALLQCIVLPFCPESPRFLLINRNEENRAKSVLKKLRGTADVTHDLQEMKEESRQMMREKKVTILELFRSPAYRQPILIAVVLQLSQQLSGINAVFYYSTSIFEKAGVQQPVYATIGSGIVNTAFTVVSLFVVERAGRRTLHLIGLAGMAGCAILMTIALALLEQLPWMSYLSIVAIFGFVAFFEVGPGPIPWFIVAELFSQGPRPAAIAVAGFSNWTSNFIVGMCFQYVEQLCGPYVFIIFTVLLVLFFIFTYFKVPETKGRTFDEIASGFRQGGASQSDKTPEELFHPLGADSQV

[2] = target: Hexose transporter 1 (Plasmodium falciparum) (UniProt O97467); experiment: ST_JUDE_LEISH: Cytotoxicity at 2uM final concentration against transgenic Leishmania Mexicana promastigotes LmPfHT that are glucose transport deficient and complemented with the Plasmodium falciparum hexose transporter. Activity is measured by DNA content using SYBR green in vitro
[3] = target: Glucose transporter (Leishmania mexicana) (UniProt O61059); experiment: ST_JUDE_LEISH: Cytotoxicity at 2uM final concentration against transgenic Leishmania Mexicana promastigotes LmGT2 that are glucose transport deficient and complemented with the L. Mexicana glucose transporter 2. Activity is measured by DNA content using SYBR green in vitro

SMILES	inhibition [1] [%]	inhibition [2] [%]	inhibition [3] [%]
CCNc1cc(C(=O)N[C@@H](Cc2ccccc2)[C@H](O)CNC2(C)CCCCC2)cc(N2CCCCS2(=O)=O)c1	1.96	-0.16	-0.26
COc1ccc(NC(=O)Nc2cc(C)nc3ccccc23)cc1Cl	9.47	8.02	7.39
CC(=O)c1c[nH]c(C(=O)Nc2ccc(-c3cn4ccccc4n3)cc2)c1	11.8	10.9	10.2
CN(CCCNCc1cccc2ccccc12)CCCNCc1cccc2ccccc12	1.31	0.53	1.98
CCS(=O)(=O)Nc1ccc2[nH]cc(C3CCN(CCC4CCN(C(=O)/C=C/c5ccc(Cl)c(Cl)c5)CC4)CC3)c2c1	2.73	4.42	1.91
CCN1CCN(CCCNc2c3ccc(Cl)cc3nc3ccc(OC)cc23)CC1	9.58	9.46	8.38
Cc1nc2ccc3ccc(CNc4ccc5c(c4)CN([C@H](CCC(=O)O)C(=O)O)C5=O)cc3c2c(=O)[nH]1	3.36	2.42	10
CN(Cc1cccc(F)c1)C1CCCN(c2cc(NC(=O)c3ccccc3)ccn2)C1 (stereo not given)	4.12	4.07	3.71
O=C(NCC1CCC(CNCCc2ccccc2)CC1)Nc1ccc(Cl)c(Cl)c1 (stereo not given)	-0.7	-1.96	-2.11
Cc1ccc2[nH]c(-c3ccc(C=CC(=O)NCc4ccc(Cl)c(Cl)c4)cc3)nc2c1	10.3	9.48	4.93
CCSc1ccccc1CON1C(=N)N=C(N)NC1(C)C	15.4	19.1	18.7
CS(=O)(=O)n1c(CN2CCN(c3ncc(C(F)(F)F)cc3Cl)CC2)nc2ccccc21	8.28	7.91	5
O=C(NCCc1cccc(Cl)c1Cl)c1cnc(N2CCN(c3ccncc3)CC2)c(Cl)c1	77.2	81.6	83.9
Cc1cc(=O)c2cc(Oc3ccc(OC(F)(F)F)cc3)ccc2[nH]1	-0.06	0.96	-1.19
Cc1cccc2nc(-c3cccc(-c4ccc(NC(=O)CN5CCOCC5)cc4)c3)[nH]c12	4.78	4.5	2.97
COc1cc(NC(=O)c2ccc(-c3ccccc3)cc2)ccc1OCCCN1CCC(c2ccccc2)CC1	0.2	2.26	2.91
c1cncc(CN2CCCN(c3ccc4c(c3)CCN(Cc3ccc(-c5ncc[nH]5)cc3)CC4)CC2)c1	1.93	2.7	2.25
O=[N+]([O-])c1ccc(N/C(=N\c2ccccc2Br)NCCOc2ccccc2)c(O)c1	0.7	-0.42	-2.35

SMILES	inhibition [1] [%]	inhibition [2] [%]	inhibition [3] [%]
CCc1cccc(-n2c(=O)c3cccnc3n2CC(=O)NC2CCCC2)c1	3.43	12	4.05
Cc1cccc2nc(-c3ccc(-c4cccc(NC(=O)Nc5cccc(C#N)c5)c4)cc3)[nH]c12	0.79	-0.19	-1.23
CC(C)(C)c1ccc(O)c(CNC2CCCCC2)c1	4.48	3.36	3.1
O=S(=O)(NCCN1CCCC1)c1ccc(-c2ccc(CNCc3ccsc3)cc2)s1	10.5	7.66	4.76
O=S(=O)(c1ccc(OCc2ccc(Cl)cc2)cc1)c1cc2c(cc1OCc1ccccc1)CCN(CC1CC1)CC2	0.01	-1.17	-3.24
CCc1ccc(CNCC(CCNc2cc(=O)c3ccccc3[nH]2)NCc2cc(Br)cc(Br)c2)o1 (stereo not given)	-1.12	1.71	-0.33
Cc1cc(C(=O)Nc2ccc3c(c2)CCN3C2CCN(Cc3ccc(F)cc3Cl)C2)no1 (stereo not given)	4.11	3.71	3.86
CC(C)C1C(O)=C(c2ccc3ccccc3c2)C(=O)N1Cc1ccsc1 (stereo not given)	4.27	5.59	2.54
COc1ccc(CNCc2ccc(F)cc2)cc1-c1ccc(S(=O)(=O)NCCN2CCCC2)c(C)c1	2.82	3.53	-2.85
COc1ccc(CNC2CCN(c3ccc(NC(=O)c4cccc(Cl)c4)cc3)CC2)cc1OC	2.25	1.47	0.61
COC(=O)c1cccc(CNCc2ccc(-c3ccc(-c4nc5cccc(C)c5[nH]4)cc3)cc2)c1	6.68	1.95	1.08
CC(=O)Nc1ccc(C(=O)Nc2ccc(-c3cccc(-c4nc5cc(C(F)(F)F)ccc5[nH]4)c3)cc2)cn1	-0.12	0.25	-0.11
Cc1cc(N[C@@H](Cc2ccccc2)C(=O)NCCCOC(C)C)nc(NCC2CCCCC2)n1	11.7	11.7	8.28
Cn1nccc1C(=O)NCCNCc1cccc(-c2csc(-c3nc4ccccc4[nH]3)c2)c1	9.15	8.22	7.22
c1ccc2[nH]c(-c3ccc(-c4ccc(CNCCc5ccncc5)cc4)s3)nc2c1	8.39	5.02	2.3
N#Cc1cc(C(=O)c2cc(Br)ccc2O)cn(-c2cc(Cl)cc(Cl)c2)c1=O	-3.11	0.39	-3.61
CN1CCN(Cc2ccc(-c3ccc4c(Nc5ccc(Oc6ccccn6)cc5)ccnc4c3)o2)CC1	-0.46	0.11	-1.97
